# High-throughput results as filed in PubChem BioAssay.
# The list is not random: actives were taken first. Their share in the collection is about 19%.
# Lassa entry inh: Lassa virus entry inhibition; hit rate 1.2% among 300,000; Potency, µM (doses to about 37.9 µM), for inactives: top-dose activity change, negative = inhibition, usual class: inhibitors; Lassa virus pseudotype entry inhibition, cell reporter; calls by dose curve; tested in HEK293 cells; further: potency means the concentration at half of the fitted maximal effect; on the % scale 0 is the no-effect control and ±100 the full control effect; nearly all actives have a fitted effect of over 50% in size
# MARV entry inh: Marburg virus entry inhibition; hit rate 1.8% among 300,000; Marburg virus pseudotyped entry inhibition, cell reporter; Potency, µM (series often up to 37.8 µM), for the others: at the top dose activity change, negative = inhibition, usual class: inhibitors; calls by dose curve; tested in HEK293 cells; further: potency means the concentration at half of the fitted maximal effect; on the % scale 0 is the no-effect control and ±100 the full control effect
# Pf growth 96h: P. falciparum growth inhibition at 96 hour, primary screen for plastid delayed-death inhibitors. Potency, µM (doses to about 28.7 µM), for the others: top-dose activity change, negative = inhibition, most hits filed as inhibitors. P. falciparum luciferase reporter growth, 96 h. hit rate 6.9% among 320,000; further: potency means the concentration at half of the fitted maximal effect; on the % scale 0 is the no-effect control and ±100 the full control effect
#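 Delayed-death screen, second-generation endpoint: infected erythrocytes, 2% hematocrit, 0.05% parasitemia final; 96 hours at 37 C, 5% CO2; luciferase detection reagent; luminescence decrease equals reduced growth.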
# Shiga toxin inh: blocks Shiga toxin action in Vero cells; inhibition, % at 38.7 µM; hit rate 9.2% among 290,000; Vero cells, Shiga toxin protein synthesis inhibition reporter; in the data active means inhibition mostly above about 28%, no sharp cut-off; inactive means mostly below about 43%; further: 0% is about no effect
# Cycloheximide cs: affects cycloheximide protein synthesis inhibition readout, counter-screen; cell reporter, cycloheximide protein synthesis inhibition counterscreen; max response, %; hit rate 12% among 300,000; in the data active means max response mostly above about 13%, no sharp cut-off; inactive means mostly below about 14%; further: read at 38.3 µM for the half of the compounds with a filed dose; 0% is about no effect
# Pf growth 48h: inhibits P. falciparum growth in the first generation, 48 h | P. falciparum luciferase growth in erythrocytes, 48 h | Potency, µM (series often up to 28.7 µM), inactives show top-dose activity change, negative = inhibition, most hits filed as inhibitors | hit rate 5.9% among 310,000 | AID 504832; further: potency means the concentration at half of the fitted maximal effect; on the % scale 0 is the no-effect control and ±100 the full control effect
#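 Erythrocytes infected with P. falciparum carrying an integrated firefly luciferase reporter (2% hematocrit, 0.1% parasitemia final) were exposed to compounds in RPMI 1640 with 0.5% Albumax at 37 C, 5% CO2. Growth inhibition was scored as reduced luminescence.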
# * hit, by the source's call; i = inactive; ? = inconclusive; nt = no result shown; + = active, no number; [ ] = dose if it differs, or a comment. Unless noted, the call rests on the fitted dose curve; in most records, active means well fitted inhibition curve with a large enough effect; inconclusive means small, poorly fitted or top-dose-only effect, or another doubt; inactive means no such curve, though single readings can be large or run the other way.
SMILES,Lassa entry inh,MARV entry inh,Pf growth 96h,Shiga toxin inh,Cycloheximide cs,Pf growth 48h
COc1ccc(OCC(=O)NC(=S)NNC(=O)COc2ccc(Br)cc2Cl)cc1,-15.4%,6.6%[14.2 µM],0.0%,14.7,1.6,22.3%
Cc1ccc2nc(-c3cccc(NC(=O)c4ccco4)c3)[nH]c2c1,16.0%,5.7%,nt,43.0*,50.1*,?
OCCCc1nc2n(n1)C(c1cccc(Cl)c1)C=C(c1ccccc1)N2 (centres undefined),4.1%[46.1 µM],nt,nt,nt,nt,nt
O=C(NCC(c1ccco1)N1CCCCC1)c1cccc(S(=O)(=O)Nc2ccc(F)cc2)c1 (centres undefined),-11.5%,?,?,nt,nt,10.4µM*
CCCN1CCN(C(=O)Cn2cnc3sc(C)c(S(=O)(=O)N4CCC(C)CC4)c3c2=O)CC1,6.9%[46.1 µM],7.4%[46.1 µM],13.0%,-18.2,-2.0,2.2%
CCOc1ccc(NC(=O)c2ccc3snnc3c2)cc1,?,3.2%[46.1 µM],-15.1%,42.8*,25.7,58.0%
O=C(C1CCN(Cc2nc(-c3ccc(Cl)cc3)no2)CC1)N1CCOCC1,nt,nt,0.5%,93.3,-0.4,25.6%
CCOC(=O)C1(C)C=C(Nc2ccc(NC(C)=O)cc2)C(=O)N1c1ccc(NC(C)=O)cc1 (centres undefined),-18.7%,?,1.4%,-1.3,-2.5,-1.6%
O=S(=O)(c1cccc2nonc12)N1CCN(c2ccccc2F)CC1,4.7%,-19.7%[46.1 µM],25.8%,-14.4,-2.5,-9.6%
CCn1nc(NC(=O)c2ccncc2)c2cc3ccccc3nc21,-19.0%,-12.6%[46.1 µM],nt,-15.7,0.3,5.0%
COc1cccc(OC)c1C(=O)Nc1nnc(-c2ccc(F)cc2)s1,nt,nt,?,29.7*,10.4*,0.0%
CCC(=O)N1CCN(C(C)=O)C1c1ccccc1 (centres undefined),3.8%,5.8%,?,-26.4,-2.1,4.3%
CC1=C(C(=O)Nc2cccnc2)C(c2cccnc2)n2nc(-c3cccs3)nc2N1 (centres undefined),3.6%,-9.5%,9.28µM*,23.5,-4.7,-0.1%
Cc1cc(N2CCOCC2)ccc1/C=C1\NC(=O)N(CC(=O)Nc2ccc(F)cc2)C1=O,-3.7%,0.7%,2.94µM*,90.6*,22.7*,57.5%
Cc1ccc2c(COC(=O)CNC(=O)c3ccccc3)cc(=O)oc2c1,-1.1%,11.2%,48.0%,28.2,35.7*,41.2%
Cc1ccccc1C(=O)NC1CCN(C(=O)Nc2ccccc2Cl)CC1,nt,nt,-17.7%,7.6,1.1,35.3%
Cc1ccc(Cn2cnc3c(oc4ccccc43)c2=O)cc1,-14.5%[46.1 µM],nt,nt,nt,nt,nt
N=C(N)c1ccc2cc(OC(=O)c3ccc(N=C(N)N)cc3)ccc2c1,nt,nt,1.07µM*,nt,nt,12µM*
COc1cccc(C(=O)Nc2cccc(OC(C)=O)c2)c1,2.0%,-27.5%,149.4%,52.1*,45.3*,149.9%
OC12CCCCC1C(c1ccc3c(c1)OCO3)N(Cc1ccc(F)cc1)CC2 (centres undefined),-4.1%,-6.0%,9.28µM*,23.7,-2.3,13.1µM*
Cc1cccc(C)c1NC(=O)CN(C)CC(=O)N(C)CC(=O)Nc1ccccc1Br,nt,nt,-10.7%,nt,nt,-2.7%
CCOc1ccc(/C=C\C(C)=N\O)cc1,-5.6%,?,i,97.4*,38.5*,218.3%
COc1ccc(-c2csc(N3N=C(C)C(C)C3=O)n2)cc1 (centres undefined),0.0%,28.4%[46.1 µM],11.7µM*,37.0,15.2*,98.6%
CCOC(=O)c1sc(C)c2c(=O)n(CCCN3CCOCC3)cnc12,10.1%,2.0%,nt,-4.2,0.4,14.9%
O=C(N/N=C/c1cccc(F)c1)c1ccc(Cl)cc1,0.6%,?,59.5%,119.4*,44.2*,98.0%
SMILES,Lassa entry inh,MARV entry inh,Pf growth 96h,Shiga toxin inh,Cycloheximide cs,Pf growth 48h
CCOc1ccc(-c2cnc3n2CCCCC3)cc1,1.8%,?,?,14.9,8.6*,-23.7%
O=C(O)c1ccc2c(c1)SC1=NS(=O)(=O)CCN12,6.7%[46.1 µM],19.5%[46.1 µM],-1.8%,7.4,-0.8,20.3%
CCOC(=O)N1CCC(N2C(=O)c3ccccc3C2Nc2ccccc2)CC1 (centres undefined),nt,nt,?,-11.7,-4.2,nt
O=c1c2cc(N3CCOCC3)ccc2[nH]c(=S)n1CCCN1CCCC1,16.5%,?,-12.6%,-3.2,-2.6,?
Cn1c(=O)oc2cc(S(=O)(=O)NCCC(=O)Nc3ccc(F)cc3F)ccc21,-1.8%[46.1 µM],-6.3%[46.1 µM],nt,nt,nt,nt
CCCn1c2c(c(O)c(C(=O)Nc3ncccc3C)c1=O)CCCC2,14.1%,7.8%,-1.1%,-21.2,-9.4,9.8%
C=CCn1c(NC(=O)c2ccco2)nc2ccccc21,-28.1%[46.1 µM],?,11.4%,-22.0,17.0,11.7µM*
CCS(=O)(=O)c1ccc2oc(Nc3cc(Cl)ccc3OC)nc2c1,-11.2%,-3.7%[46.1 µM],-7.3%,-16.4,1.7,-13.5%
CC(NC(=O)CCC(=O)NCc1ccc(F)cc1)c1ccccc1 (centres undefined),nt,nt,-20.8%,-13.2,1.0,-0.8%
Cc1cccc(C(=O)Oc2ccc(/C=N/NC(=O)c3ccncc3)cc2)c1,25.6%,16.2%,11.7µM*,28.5,12.3,11.7µM*
CN(C)CCCN=c1cc(-c2ccccc2)oc2ccc(Cl)cc12,nt,nt,?,27.0,13.6*,?
Cc1ccc(C(=O)CCC(=O)Nc2ccccc2F)cc1,nt,nt,148.3%,39.1,32.5*,57.0%
O=C1C(Cl)=C(N2CCCCC2)C(=O)N1Cc1ccccc1,-13.9%,?,?,12.7,3.5,5.6%
COc1cccc(OC)c1C(=O)Nc1cccc(-c2nc3ccccc3[nH]2)c1,-2.6%,-5.5%[46.1 µM],32.6%,25.8,0.2,14.2%
CCOc1ccc(OCc2ccc(C(=O)N3CCCCC3)o2)cc1,-25.8%[46.1 µM],?,-19.0%,40.4*,23.2*,-19.7%
Cc1cccc(CCNC(=O)c2cccc(N3CCCC3=O)c2)c1,nt,nt,?,74.7*,43.9*,90.6%
Cc1ccc(SC2=C(Sc3ccc(C)cc3)C(=O)c3ccccc3C2=O)cc1,11.3%[46.1 µM],2.0%[46.1 µM],0.738µM*,36.7*,28.4*,0.415µM*
Cc1ccc(-n2nc(C)c3c(C(=O)NCCc4ccc(S(N)(=O)=O)cc4)cc(C)nc32)cc1,22.5%[46.1 µM],nt,nt,nt,nt,nt
COc1ccc(CC(=O)N(Cc2ccccc2)c2ccc(C)cc2)cc1S(=O)(=O)N1CCOCC1,?,?,13.1µM*,nt,nt,?
O=C(Nc1ccc2c(c1)C(=O)c1ccccc1-2)c1ccccc1,8.0%[46.1 µM],?,nt,nt,nt,nt
CCN(CC)S(=O)(=O)c1ccc(NC(=O)c2cc(-c3cccs3)nc3ccccc23)cc1,?,-26.5%,-16.2%,-1.2,-0.8,-25.9%
Cc1cc(N2CCOCC2)n2cc(-c3ccc(F)cc3)nc2n1,-3.3%[46.1 µM],-9.7%[46.1 µM],?,-6.2,5.3,-1.2%
O=C(CNc1ccccc1)N/N=C/c1ccc2c(c1)OCO2,-4.4%,0.5%,24.4%,28.9*,20.1*,10.7%
O=C(Nc1ccc(Cl)cc1)N1CCC(c2nc(-c3cccs3)no2)CC1,-2.3%,-5.1%,37.5%,49.1*,24.0*,21.5%
O=C(Nc1ccc(C(F)(F)F)cc1)C1CCN(S(=O)(=O)c2ccc(N3CCCC3=O)cc2)CC1,nt,nt,?,-6.3,-1.1,?
Cc1ccn2c(-c3csc(NCc4ccccc4)n3)c(C)nc2c1,?,?,8.0%,10.8,16.7,13.1µM*
Cn1c(=O)cc(OCCCC(=O)Nc2ccc3c(c2)OCCO3)c2ccccc21,10.3%,?,?,-4.3,4.5,?
CCC(CCC(=O)Nc1nncs1)C(=O)O (centres undefined),nt,9.6%,23.9%,-16.7,-2.2,nt
